Measured values reported in PubChem BioAssay (NCATS).
Records with an inconclusive call do not appear. Active and inactive are the calls of the source. Unless noted, calls come from the whole dose curve; as a rule, active = well fitted curve in the direction sought with a large enough effect; inconclusive = small, poorly fitted or top-dose-only effect, or another doubt; inactive = no such curve, though single readings can be large; an effect the other way counts as inactive or inconclusive.

Assays:
[1] = Validation screen for small molecules that induce DNA re-replication in MCF 10A normal breast cells (AID 463097); note: nearly all actives have a fitted effect of over 60% in size
Method in brief: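 Readout: Hoechst nuclear fluorescence intensity, 405 ex / 500-530 em, by scanning plate imager; re-replication scored as increase in nuclei with elevated DNA content. Cells exposed to compound 48 hr, 37 C, 5% CO2 beforehand.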

[2] = target: DNA polymerase III PolC-type (Bacillus subtilis (strain 168)) (UniProt P13267); assay: qHTS Validation Assay for the Inhibitors of DNA Replication in Gram-Positive Bacteria (AID 485295);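 note: PicoGreen fluorescence of double-stranded DNA made on primed circular M13 template; series mostly up to about 57 µM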
Method in brief: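 Reconstituted B. subtilis holoenzyme (Pol III, beta clamp, SSB, primase) was preincubated with compound at room temperature, then given single-stranded circular M13Gori plus dNTPs and NTPs. EDTA-containing PicoGreen stopped the reaction, and dsDNA product was read by fluorescence.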

[3] = target: Tumor susceptibility gene 101 protein (Homo sapiens) (UniProt Q99816); assay: qHTS Validation Assay for Iinhibitors of HIV-1 Budding by Blocking the Interaction of PTAP/TSG101 (AID 485342; calls by dose curve)
Method in brief: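 Tsg101 binding domain (10 uM final) in pH 7.5 HEPES/NaCl/Tween 20/EDTA/TCEP buffer was mixed with pin-transferred compounds, then FITC-labeled PTAP peptide (50 nM final) was added; after 20 min at r.t., fluorescence polarization was read.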

[4] = qHTS Validation Assay to Find Inhibitors of Chronic Active B-Cell Receptor Signaling (AID 485345; active = well fitted curve in the direction sought with a large enough effect in the main read-out, with a control signal flat, not every such curve was filed as active)
Method in brief: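 TMD8 ABC-DLBCL cells with dox-inducible green luciferase–IκBα fusion and red native luciferase; compounds 46 uM–3 nM, 4 h at 37C with doxycycline in 0.5% FBS IMDM. Green/red ratio normalized to basal and 10 uM MG-132.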

[5] = target: Beta-2 adrenergic receptor (Homo sapiens) (UniProt P07550); assay: qHTS validation assay of beta-arrestin-biased ligands of beta2-adrenergic receptor (AID 485366)
Method in brief: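 qHTS, Tango cells, 1500 cells/well, DMEM + 1% FBS. Cpd 18 hr at 37 degrees C. Luciferin/ATP/CoA detection mix, 15 min RT, luminescence read. %Activity from corrected signal; CRC fit, curve class.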

[6] = Quantitative high throughput screen for delayed death inhibitors of the malarial parasite plastid, 96 hour incubation (AID 488745);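 note: luciferase-expressing P. falciparum in erythrocytes at 2% hematocrit and 0.1% parasitemia; series mostly up to about 29 µM; nearly all actives have a fitted effect of over 70% in size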
Method in brief: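 Readout is firefly luciferase luminescence from an integrated reporter in P. falciparum; lower signal marks inhibited growth. Cultures at 2% hematocrit and 0.1% parasitemia were treated with compound across two generations (96 h, 37 C, 5% CO2).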

[7] = Quantitative high throughput screen for delayed death inhibitors of the malarial parasite plastid, 48 hour incubation (AID 488752); note: nearly all actives have a fitted effect of over 65% in size
Method in brief: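 First, compound was pinned into RPMI 1640 medium containing 0.5% Albumax. Next, reporter-parasite-infected erythrocytes were added to 2% hematocrit and 0.1% parasitemia. After 48 h at 37 C under 5% CO2, luciferase detection reagent was added and luminescence read.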

[8] = target: Methanococcus maripaludis chaperonin (MmCpn) (UniProt Q6LX38); assay: High-Throughput Screening for Modulators of Cytosolic Chaperonin Activity: MmCpn Primary Screen (AID 488978);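 note: 50 nM MmCpn enzyme hydrolysing 30 µM ATP at 37 °C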
Method in brief: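 MmCpn (50 nM final) was preincubated with compound 5 min at RT, then 30 uM ATP (final) was added and the reaction ran 10 min at 37C. ADP produced was detected by Transcreener HTRF (ex 320 nm; em 590/665 nm).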

[9] = target: Transient receptor potential cation channel subfamily V member 1 (Homo sapiens) (UniProt Q8NER1); assay: HTS Assay for Compounds that Act as Enhancers of the Vanilloid Receptor 1 (AID 488979)
Method in brief: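 TRPV1-expressing cells loaded with Fluo-8 calcium dye; compounds added and calcium influx read kinetically for 3 min (agonist phase), then capsaicin at EC20 added and read 2 min more for enhancement. Fluorescence ex 480/em 520 nm.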

[10] = target: Thyrotropin receptor (Homo sapiens) (UniProt P16473); assay: qHTS Assay for Antagonists of the Thyroid Stimulating Hormone Receptor (AID 488980); note: series mostly up to about 58 µM
Method in brief: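 HEK293 cells transfected with human TSHR, suspended in HEPES-buffered HBSS with 70 uM RO 20-1724, were treated with compounds plus TSH at EC80 (4 nM final). cAMP was measured by competitive HTRF (cryptate anti-cAMP antibody, cAMP-d2 acceptor).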

[11] = target: D(1A) dopamine receptor (Homo sapiens) (UniProt P21728); assay: HTS Assay for Allosteric Agonists of the Human D1 Dopamine Receptor: Primary Screen for Agonists (AID 488981)
Method in brief: (§1)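 Tetracycline-induced HEK293 T-REx cells force-coupled to calcium signalling were incubated overnight at 30 C and dye-loaded at room temperature. Calcium flux over 180 s after compound addition flagged agonists; a further 180 s read after EC20 dopamine flagged potentiators.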

[12] = target: D(1A) dopamine receptor (Homo sapiens) (UniProt P21728); assay: HTS Assay for Allosteric Agonists of the Human D1 Dopamine Receptor: Primary Screen for Potentiators (AID 488982)
Method in brief: as §1

[13] = target: D(1A) dopamine receptor (Homo sapiens) (UniProt P21728); assay: HTS Assay for Allosteric Agonists of the Human D1 Dopamine Receptor: Primary Screen for Antagonists (AID 488983);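 note: calcium flux response to an EC80 dopamine challenge measured with no-wash dye; nearly all actives have a fitted effect of over 65% in size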
Method in brief: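 Kinetic fluorescence at 1 cycle/sec tracked intracellular calcium in force-coupled, tetracycline-inducible HEK293 T-REx D1 cells. Loss of response to an EC80 dopamine dose, given 180 s after compound, marked antagonists.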

[14] = target: Thioredoxin reductase 1, cytoplasmic (Rattus norvegicus) (UniProt O89049); assay: qHTS Assay for Substrates of Mammalian Selenoprotein Thioredoxin Reductase 1 (TrxR1) (AID 488772);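 note: series mostly up to about 57 µM; a drop in NADPH fluorescence below the no-compound background marks a TrxR1 substrate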
Method in brief: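 In this dual-purpose format, potential substrates are identified from the first fluorescence read after selenite addition, not from the 8-minute delta. Rat enzyme is preincubated with NADPH and then with compound at ~22 deg C.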

[15] = target: Thioredoxin reductase 1, cytoplasmic (Rattus norvegicus) (UniProt O89049); assay: qHTS Assay for Inhibitors of Mammalian Selenoprotein Thioredoxin Reductase 1 (TrxR1) (AID 488773); conditions: Potency: inhibition;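 note: drop in NADPH fluorescence over an 8 min run after selenite addition; series mostly up to about 57 µM; nearly all actives have a fitted effect of over 40% in size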
Method in brief: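 Inhibition is scored from the loss of NADPH fluorescence between first and last reads of an 8-min kinetic run. Selenite (400 uM) was the substrate, added after 15 min compound preincubation at room temperature.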

[16] = target: Flap endonuclease 1 (Homo sapiens) (UniProt P39748); assay: qHTS Validation Assay for the Inhibitors of Human Flap endonuclease 1 (FEN1) (AID 488816)
Method in brief: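 Steps: add FEN1 (10 nM reagent) or buffer only; pin compounds; hold 15 min at room temperature; start with substrate, 50 nM final; read at 0 and 15 min; correct, normalize and fit a four-parameter Hill curve.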

[17] = target: M-phase phosphoprotein 8 (Homo sapiens) (UniProt Q99549); assay: qHTS Validation Assay for Inhibitors for MPP8 Chromodomain Interactions with Methylated Histone Tails (AID 488949);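 note: AlphaScreen signal from MPP8 chromodomain bound to biotinylated H3K9me3 peptide; top concentration of the series differs between compounds; nearly all actives have a fitted effect of over 55% in size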
Method in brief: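 MPP8 (50 nM) was preincubated with biotinylated H3(1-18)K9me3 peptide (50 nM) in PBS pH 7.4, 0.01% Tween-20 for 30 min at room temperature, then with compounds for 30 min; binding was detected by AlphaScreen.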

[18] = target: Chromobox protein homolog 1 (Homo sapiens) (UniProt P83916); assay: qHTS Validation Assay for Inhibitors of HP1-beta Chromodomain Interactions with Methylated Histone Tails (AID 488953); note: nearly all actives have a fitted effect of over 50% in size; note: potency is the fitted concentration of half-maximal effect
Method in brief: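 Disruption of preformed HP1-beta:H3K9me3 peptide complexes (both 50 nM, PBS pH 7.4 with 0.01% Tween-20) is measured by AlphaScreen after 30 min compound exposure at room temperature, using streptavidin donor and nickel chelate acceptor beads at 10 ug/mL final.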

[19] = target: ATP-dependent 6-phosphofructokinase (Trypanosoma brucei brucei) (UniProt O15648); assay: qHTS Validation Assay to Find Inhibitors of T. brucei phosphofructokinase (AID 485368); conditions: outcome: dose series up to 57.5 µM
Method in brief: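 Luminescent ADP detection measures PFK turnover of fructose-6-phosphate (0.5 mM) with ATP (0.1 mM) at pH 8.0. Reaction runs 45 min at room temperature with 1.25 nM enzyme; inhibitors tested as titrations up to 57 uM.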

Measured: Potency

ATP-dependent 6-phosphofructokinase (Trypanosoma brucei brucei), sequence (O15648 whole entry, looked up): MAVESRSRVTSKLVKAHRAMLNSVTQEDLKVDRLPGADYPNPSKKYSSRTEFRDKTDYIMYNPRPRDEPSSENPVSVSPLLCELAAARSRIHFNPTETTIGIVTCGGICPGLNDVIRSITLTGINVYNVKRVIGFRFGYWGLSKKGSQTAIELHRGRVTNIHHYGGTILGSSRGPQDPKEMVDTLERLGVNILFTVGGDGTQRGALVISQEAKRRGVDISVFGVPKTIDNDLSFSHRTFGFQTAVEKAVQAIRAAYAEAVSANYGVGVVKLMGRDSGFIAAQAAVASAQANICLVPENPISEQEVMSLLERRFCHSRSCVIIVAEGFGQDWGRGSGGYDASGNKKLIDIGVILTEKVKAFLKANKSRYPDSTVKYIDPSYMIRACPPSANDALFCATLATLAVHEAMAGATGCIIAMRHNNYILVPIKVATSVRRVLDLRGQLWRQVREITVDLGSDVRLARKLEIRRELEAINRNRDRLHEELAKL
Flap endonuclease 1 (Homo sapiens), sequence (P39748 whole entry, looked up): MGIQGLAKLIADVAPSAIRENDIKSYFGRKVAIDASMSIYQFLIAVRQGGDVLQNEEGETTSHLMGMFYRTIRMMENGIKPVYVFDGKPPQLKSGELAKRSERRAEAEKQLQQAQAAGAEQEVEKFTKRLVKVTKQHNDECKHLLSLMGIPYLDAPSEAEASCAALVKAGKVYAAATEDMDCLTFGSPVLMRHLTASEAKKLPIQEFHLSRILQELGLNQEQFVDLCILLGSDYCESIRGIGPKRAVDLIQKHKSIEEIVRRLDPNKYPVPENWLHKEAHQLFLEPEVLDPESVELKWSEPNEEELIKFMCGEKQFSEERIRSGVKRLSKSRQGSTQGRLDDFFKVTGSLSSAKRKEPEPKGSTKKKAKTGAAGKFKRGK
Thyrotropin receptor (Homo sapiens), sequence (P16473 whole entry, looked up): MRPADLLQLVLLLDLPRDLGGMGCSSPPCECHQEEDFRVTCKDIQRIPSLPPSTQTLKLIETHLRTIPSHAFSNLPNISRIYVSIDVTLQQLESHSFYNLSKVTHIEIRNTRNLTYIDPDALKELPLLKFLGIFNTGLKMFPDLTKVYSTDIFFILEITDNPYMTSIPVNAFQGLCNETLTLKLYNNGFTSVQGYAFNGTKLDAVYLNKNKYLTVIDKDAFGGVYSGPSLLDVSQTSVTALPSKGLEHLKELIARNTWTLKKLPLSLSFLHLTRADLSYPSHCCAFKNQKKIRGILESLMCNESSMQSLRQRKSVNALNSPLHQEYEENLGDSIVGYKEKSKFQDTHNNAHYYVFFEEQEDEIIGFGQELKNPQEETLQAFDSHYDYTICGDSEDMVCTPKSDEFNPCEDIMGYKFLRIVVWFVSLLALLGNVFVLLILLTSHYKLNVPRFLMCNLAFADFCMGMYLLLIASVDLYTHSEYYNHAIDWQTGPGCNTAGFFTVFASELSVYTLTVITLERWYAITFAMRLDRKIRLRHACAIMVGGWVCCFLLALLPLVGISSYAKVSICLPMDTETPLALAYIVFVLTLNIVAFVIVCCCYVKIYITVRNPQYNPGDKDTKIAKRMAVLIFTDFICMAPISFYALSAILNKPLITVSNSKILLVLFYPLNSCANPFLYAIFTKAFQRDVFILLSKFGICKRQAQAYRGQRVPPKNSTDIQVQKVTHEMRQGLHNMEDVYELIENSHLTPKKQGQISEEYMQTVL
Tumor susceptibility gene 101 protein (Homo sapiens), sequence (Q99816 whole entry, looked up, the tested form may be a part): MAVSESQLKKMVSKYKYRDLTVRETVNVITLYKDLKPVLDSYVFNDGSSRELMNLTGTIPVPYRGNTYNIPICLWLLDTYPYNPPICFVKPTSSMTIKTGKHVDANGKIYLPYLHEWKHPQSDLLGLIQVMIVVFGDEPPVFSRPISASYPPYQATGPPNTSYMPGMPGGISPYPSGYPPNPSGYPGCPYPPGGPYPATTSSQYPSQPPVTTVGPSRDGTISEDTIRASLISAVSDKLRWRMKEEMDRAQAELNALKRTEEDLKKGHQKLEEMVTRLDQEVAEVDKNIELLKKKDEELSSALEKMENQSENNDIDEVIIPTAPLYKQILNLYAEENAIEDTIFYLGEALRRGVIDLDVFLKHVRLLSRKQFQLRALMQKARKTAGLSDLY
Chromobox protein homolog 1 (Homo sapiens), sequence (P83916 whole entry, looked up): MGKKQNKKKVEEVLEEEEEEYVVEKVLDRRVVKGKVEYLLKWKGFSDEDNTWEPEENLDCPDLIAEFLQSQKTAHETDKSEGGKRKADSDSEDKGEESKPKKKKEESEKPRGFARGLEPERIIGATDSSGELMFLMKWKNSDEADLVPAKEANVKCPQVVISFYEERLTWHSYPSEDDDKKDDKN
Transient receptor potential cation channel subfamily V member 1 (Homo sapiens), sequence (Q8NER1 whole entry, looked up): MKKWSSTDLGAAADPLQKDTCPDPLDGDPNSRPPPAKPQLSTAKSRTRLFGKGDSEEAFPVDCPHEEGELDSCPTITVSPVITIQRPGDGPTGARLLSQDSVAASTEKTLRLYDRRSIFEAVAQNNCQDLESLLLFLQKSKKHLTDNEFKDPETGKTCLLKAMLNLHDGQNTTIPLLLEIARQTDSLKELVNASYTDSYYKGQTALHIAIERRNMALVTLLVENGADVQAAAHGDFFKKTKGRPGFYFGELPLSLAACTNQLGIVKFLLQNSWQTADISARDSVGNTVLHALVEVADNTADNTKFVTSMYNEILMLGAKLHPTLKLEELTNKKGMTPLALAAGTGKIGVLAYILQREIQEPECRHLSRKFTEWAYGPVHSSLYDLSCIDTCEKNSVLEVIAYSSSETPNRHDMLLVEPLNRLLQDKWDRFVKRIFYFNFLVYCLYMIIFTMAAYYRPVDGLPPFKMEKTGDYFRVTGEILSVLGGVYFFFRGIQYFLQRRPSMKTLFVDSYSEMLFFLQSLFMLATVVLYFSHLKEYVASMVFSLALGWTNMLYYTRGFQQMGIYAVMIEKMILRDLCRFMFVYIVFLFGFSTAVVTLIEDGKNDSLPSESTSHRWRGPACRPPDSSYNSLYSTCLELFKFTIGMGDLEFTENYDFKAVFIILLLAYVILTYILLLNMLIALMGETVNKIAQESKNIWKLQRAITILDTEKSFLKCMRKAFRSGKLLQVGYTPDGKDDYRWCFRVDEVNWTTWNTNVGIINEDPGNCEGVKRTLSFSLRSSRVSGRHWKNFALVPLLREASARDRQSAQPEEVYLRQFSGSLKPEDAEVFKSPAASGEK
D(1A) dopamine receptor (Homo sapiens), sequence (P21728 whole entry, looked up): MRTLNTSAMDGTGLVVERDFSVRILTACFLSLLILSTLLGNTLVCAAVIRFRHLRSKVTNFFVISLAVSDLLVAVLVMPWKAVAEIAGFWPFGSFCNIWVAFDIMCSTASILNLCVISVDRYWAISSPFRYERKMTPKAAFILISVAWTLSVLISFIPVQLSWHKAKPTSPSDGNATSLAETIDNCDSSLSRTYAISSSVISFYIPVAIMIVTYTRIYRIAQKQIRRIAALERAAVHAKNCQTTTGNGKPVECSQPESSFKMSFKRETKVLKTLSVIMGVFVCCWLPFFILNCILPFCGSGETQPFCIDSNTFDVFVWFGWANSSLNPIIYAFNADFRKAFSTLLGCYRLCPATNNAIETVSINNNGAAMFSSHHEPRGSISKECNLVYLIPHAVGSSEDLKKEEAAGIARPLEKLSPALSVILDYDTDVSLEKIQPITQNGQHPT
Beta-2 adrenergic receptor (Homo sapiens), sequence (P07550 whole entry, looked up): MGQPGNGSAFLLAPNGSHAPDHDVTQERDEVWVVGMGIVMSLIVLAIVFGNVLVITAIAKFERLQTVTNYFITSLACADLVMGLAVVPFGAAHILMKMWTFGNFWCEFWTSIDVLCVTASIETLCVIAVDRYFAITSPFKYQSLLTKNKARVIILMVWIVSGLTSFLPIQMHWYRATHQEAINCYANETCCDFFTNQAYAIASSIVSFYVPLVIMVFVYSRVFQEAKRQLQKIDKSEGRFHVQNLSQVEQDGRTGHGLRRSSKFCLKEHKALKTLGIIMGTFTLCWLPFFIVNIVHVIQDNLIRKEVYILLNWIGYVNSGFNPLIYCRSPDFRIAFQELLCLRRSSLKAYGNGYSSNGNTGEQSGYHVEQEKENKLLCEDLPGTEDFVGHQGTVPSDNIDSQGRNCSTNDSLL
M-phase phosphoprotein 8 (Homo sapiens), sequence (Q99549 whole entry, looked up): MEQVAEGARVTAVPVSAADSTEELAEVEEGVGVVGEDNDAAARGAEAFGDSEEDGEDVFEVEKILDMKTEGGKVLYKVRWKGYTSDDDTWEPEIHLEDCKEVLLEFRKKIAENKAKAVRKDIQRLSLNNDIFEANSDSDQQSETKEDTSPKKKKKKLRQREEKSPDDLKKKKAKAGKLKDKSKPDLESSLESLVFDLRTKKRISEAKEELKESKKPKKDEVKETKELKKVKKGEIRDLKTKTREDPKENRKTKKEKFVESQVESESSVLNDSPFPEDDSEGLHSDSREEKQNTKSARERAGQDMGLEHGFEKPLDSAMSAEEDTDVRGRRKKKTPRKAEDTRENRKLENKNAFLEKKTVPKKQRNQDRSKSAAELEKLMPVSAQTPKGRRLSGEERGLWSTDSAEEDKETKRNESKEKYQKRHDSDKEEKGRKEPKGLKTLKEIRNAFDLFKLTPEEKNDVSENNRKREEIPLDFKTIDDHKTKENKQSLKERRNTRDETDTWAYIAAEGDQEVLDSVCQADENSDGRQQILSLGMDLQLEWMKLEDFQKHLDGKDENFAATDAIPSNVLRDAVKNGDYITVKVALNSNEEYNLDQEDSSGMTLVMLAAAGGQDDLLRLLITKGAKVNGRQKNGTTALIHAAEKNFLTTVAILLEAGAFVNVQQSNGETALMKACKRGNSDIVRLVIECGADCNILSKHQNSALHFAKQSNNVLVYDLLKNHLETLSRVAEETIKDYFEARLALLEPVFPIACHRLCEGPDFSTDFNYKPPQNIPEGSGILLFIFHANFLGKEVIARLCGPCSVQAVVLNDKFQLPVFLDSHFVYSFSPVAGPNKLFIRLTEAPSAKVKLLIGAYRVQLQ

Cc1nnc(SCC2=C(C(=O)O)N3C(=O)[C@@H](NC(=O)Cn4cnnn4)[C@H]3SC2)s1
inactive: [1] | [2] | [3] | [4] | [5] | [6] | [7] | [8] | [9] | [10] | [11] | [12] | [13]

O=C(O)CN(CCN(CC(=O)O)CC(=O)O)CCN(CC(=O)O)CC(=O)O
inactive: [1] | [2] | [3] | [4] | [5] | [7] | [14] | [15] | [16] | [17] | [18] | [8] | [9] | [12] | [13]

CN/C(=C\[N+](=O)[O-])NCCSCc1ccc(CN(C)C)o1
inactive: [1] | [2] | [3] | [4] | [5] | [6] | [7] | [14] | [15] | [8] | [10] | [11] | [12] | [13]

CC(=O)OC(C)C[N+](C)(C)C (configuration not stated)
inactive: [1] | [2] | [3] | [4] | [5] | [7] | [15] | [16] | [17] | [18] | [8] | [10] | [12] | [13]

NS(=O)(=O)c1cc2c(cc1Cl)NC(C1CC3C=CC1C3)NS2(=O)=O (configuration not stated)
inactive: [1] | [2] | [3] | [4] | [5] | [7] | [14] | [15] | [16] | [17] | [18] | [8] | [11] | [13]

CC(=O)Oc1cc(C(C)C)c(OCCN(C)C)cc1C
inactive: [1] | [2] | [3] | [4] | [5] | [19] | [6] | [7] | [15] | [16] | [17] | [18] | [8] | [9] | [10] | [11] | [12] | [13]

CCN(CC)CCNC(=O)c1ccc(NC(C)=O)cc1
inactive: [1] | [2] | [3] | [4] | [5] | [19] | [6] | [7] | [14] | [15] | [16] | [17] | [18] | [8] | [11] | [12] | [13]

c1ccc2c(c1)CCCC2C1=NCCN1 (configuration not stated)
inactive: [1] | [2] | [3] | [4] | [5] | [19] | [6] | [7] | [14] | [15] | [16] | [17] | [18] | [8] | [10] | [13]

CCO/C([O-])=N/c1c[n+](N2CCOCC2)no1
inactive: [1] | [2] | [3] | [4] | [5] | [19] | [7] | [14] | [15] | [16] | [17] | [18] | [8] | [9] | [10] | [11] | [12] | [13]

CCc1cccc(N(C)C(N)=Nc2cccc3ccccc23)c1
active: [18] 7.5 nM
inactive: [1] | [2] | [3] | [5] | [7] | [14] | [16] | [17] | [8] | [10] | [12] | [13]

CN(C)C(=O)Oc1cccc([N+](C)(C)C)c1
inactive: [1] | [2] | [3] | [4] | [5] | [19] | [14] | [16] | [17] | [18] | [8] | [9] | [10] | [11] | [12] | [13]

CC(=O)Nc1nnc(S(N)(=O)=O)s1
inactive: [1] | [2] | [3] | [4] | [19] | [6] | [7] | [16] | [17] | [18] | [8] | [9] | [10] | [12] | [13]

CC(=O)OCC1=C(C(=O)O)N2C(=O)[C@@H](NC(=O)Cc3cccs3)[C@H]2SC1
inactive: [1] | [2] | [3] | [4] | [5] | [7] | [17] | [18] | [8] | [9] | [10] | [11] | [12] | [13]
